Screening data from PubChem BioAssay.
NadD inh – inhibitors of Staphylococcus aureus NadD. purified NadD enzyme, colorimetric absorbance read-out. inhibition, % at 20 µM. 360,000 tested, 0.78% active; in the data active = inhibition above about 26%
PP5 inh – inhibitors of human protein phosphatase 5 (PP5); purified PP5c, OMFP substrate fluorescence; P53041; inhibition, % at 6.7 µM; AID 1987; 320,000 tested, 0.18% active;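 active = inhibition above the campaign's mean inhibition across all tested compounds plus 3 SD, cut at about 9.5% in these data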
Rpn11 inh – inhibitors of human proteasome Rpn11. O00487. human 26S proteasome, Ub4-pepOG fluorescence polarization; 20S core pre-blocked with epoxomicin. inhibition, % at 20 µM. 360,000 tested, 0.59% active. AID 588493;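 active = inhibition at 20 µM, scaled to each plate's controls, above about 33%, limit read from the data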
PP1 counter – counter-screen for PP5 inhibitors: inhibitors of human PP1-alpha. P62136. purified PP1alpha, OMFP fluorescence. inhibition, % at 6.7 µM. 320,000 tested, 0.9% active. AID 2235;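 active = inhibition above the mean inhibition of all tested compounds plus 3 SD, computed separately for each screening campaign, cut at about 15% in these data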
Target sequence (P62136 whole entry, looked up): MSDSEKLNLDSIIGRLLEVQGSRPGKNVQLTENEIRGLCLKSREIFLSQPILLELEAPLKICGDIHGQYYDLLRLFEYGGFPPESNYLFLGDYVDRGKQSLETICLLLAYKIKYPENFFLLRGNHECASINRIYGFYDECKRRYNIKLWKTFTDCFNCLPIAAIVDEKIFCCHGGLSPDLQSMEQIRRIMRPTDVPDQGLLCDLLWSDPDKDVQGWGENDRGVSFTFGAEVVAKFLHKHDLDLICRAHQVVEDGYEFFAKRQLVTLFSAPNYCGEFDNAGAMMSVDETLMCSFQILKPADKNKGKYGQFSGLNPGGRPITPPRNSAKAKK
PREPL inh – inhibits the human prolyl oligopeptidase-like enzyme | Q4J6C6 | inhibition, % at 5.96 µM | recombinant PREPL, fluorescence polarization activity-based probe | 320,000 tested, 0.68% active; in the data active = inhibition above about 43%
Each line names hits and unclear results; the compound was inactive in the other large screens. In the library only some 2.4% were active in any assay of this set; here they are far more common.

CCOc1ccc(S(=O)(=O)NCc2ccc(F)cc2)c2cccnc12	none
Cc1ccc(NC(=S)N(Cc2ccc(Cl)cc2)Cc2ccc(C(=O)O)cc2)cc1Cl	PP1 counter 17
CCCCNC(=O)c1ccc2nc(CC)c(N(CC)CCOC)n2c1	none (no result: PP5 inh, PP1 counter, PREPL inh)
Cn1nc(-c2ccccc2)cc1NC(=O)[C@@H]1O[C@H](CO)[C@H](O)[C@H](O)[C@H]1O	none (no result: PP5 inh, PP1 counter, PREPL inh)
O=C(CSc1ncc(-c2ccccc2)[nH]1)Nc1cccc(O)c1	none
O=C(N/C=C/c1ccco1)OCc1ccccc1	Rpn11 inh 35.6
Cc1cc2nc(-c3ccc(F)cc3)c(Cc3ccccc3)n2c(C)c1Br	none (no result: PP5 inh, PP1 counter, PREPL inh)
Cc1cccc(-n2nc3c(c2NC(=O)c2ccc(S(=O)(=O)N4CCOCC4)cc2)CSC3)c1C	none (no result: PP5 inh, PP1 counter, PREPL inh)
Cc1cc(C)n2nc(SCc3cc(=O)oc4ccc5ccccc5c34)nc2n1	PREPL inh 46.9
Cc1ccc(O)c(N=Cc2cc(Cc3ccccc3)cc([N+](=O)[O-])c2O)c1	NadD inh 53.6 (no result: PP5 inh, PP1 counter, PREPL inh)
Cc1ccc([N+](=O)[O-])cc1N=Nc1c(-c2ccc([N+](=O)[O-])cc2)[nH]n(C(N)=S)c1=O	NadD inh 53 (no result: PP5 inh, PP1 counter, PREPL inh)
COc1ccc(NC(=O)C2Cc3c(-c4cccc(C(N)=O)c4)ccnc3O2)cc1 (centres undefined)	none (no result: PP5 inh, PP1 counter, PREPL inh)
O=C(CN1C(=O)/C(=C/c2cccc(Br)c2)SC1=S)NC1=NCCS1	NadD inh 34
CC(C)(C)c1ccc(C(=O)N2CCNCC2)cc1	none
CC1CCN(Cc2c(C(=O)N/N=C/c3cc(Cl)ccc3O)nnn2-c2nonc2N)CC1	NadD inh 29.8
COc1ccc(N=CC2=C(Nc3ccc(OC)cc3)c3c(C)nn(-c4ccccn4)c3CC2)cc1	PREPL inh 72 (no result: NadD inh, Rpn11 inh)
CCN1CCN(c2nc3c(c(=O)[nH]c(=O)n3C)n2CCSc2nc3ccccc3s2)CC1	none
COCCCNC(=O)c1ccc2c(=O)n(Cc3ccc4c(c3)OCO4)c(=S)[nH]c2c1	PP1 counter 17
Cc1cccc(NC(=O)CCNS(=O)(=O)c2cc(Br)cnc2N)c1C	none
O=C(O)c1cccc(CSc2nc(-c3ccc(Cl)cc3)cc(C(F)(F)F)n2)c1	PP1 counter 17
Cc1c(N2C(=O)/C(=C\c3ccc(N(C)C)cc3)N(C)C2=S)c(=O)n(-c2ccccc2)n1C	PP1 counter 16 (not shown: Rpn11 inh)
CCCOc1cccc(C2C(C(=O)c3ccco3)=C(O)C(=O)N2c2nnc(C)s2)c1 (centres undefined)	none
Cn1nc(C(F)(F)F)c2cc(NC(=O)OCc3ccc(F)cc3)sc21	none
O=C(Cc1cccs1)N=Nc1c(O)[nH]c2ccccc12	none
NC(=S)n1[nH]c(-c2ccc([N+](=O)[O-])cc2)c(N=Nc2ccc(Cl)cc2)c1=O	NadD inh 68 (no result: PP5 inh, PP1 counter, PREPL inh)
C=CCn1c(C)cc(-c2csc(N)n2)c1C	PREPL inh 49
CSc1nc(N(CCO)CCO)c2sc3nc(-c4ccco4)c4c(c3c2n1)CCC4	NadD inh 80 (not shown: PP5 inh, Rpn11 inh, PP1 counter, PREPL inh)
COC(=O)c1sc(N2C(=O)C(O)=C(C(=O)c3ccc(C)o3)C2c2ccc(OC)c(OC)c2)nc1C (centres undefined)	none (no result: PP5 inh, PP1 counter, PREPL inh)
CCSc1nnc(NC(=O)CSc2sc3c(O)cc(=O)[nH]c3c2C#N)s1	Rpn11 inh 58.6
Cn1c(=O)c2c([nH]c(=S)n2CCCc2ccccc2)n(C)c1=O	none
COCCCNc1ccn2nc(-c3ccc(OCc4ccccc4)cc3)cc2n1	none (no result: PP5 inh, PP1 counter, PREPL inh)
CSc1ccccc1C(=O)NC1CCSc2ccccc21 (centres undefined)	none
COc1ccc(-c2ccc(C(=O)Nc3ccc(C(C)C)cc3)c3occc23)c(C)c1	none (no result: PP5 inh, PP1 counter, PREPL inh)
COc1cccc2c1NC(C(=O)O)C1CC=CC21 (centres undefined)	PP1 counter 37.4
COc1c(S(=O)(=O)NCCN2CCOCC2)ccc(Cl)c1Cl	PREPL inh 43.8
COc1cc2ccccc2cc1C(=O)N/N=C/c1cccs1	none (no result: PP5 inh, PP1 counter, PREPL inh)
CC1=C(C(=O)OCc2ccccc2)C(c2ccc(-c3ccccc3)cc2)NC(=O)N1CCCC(=O)O (centres undefined)	none (no result: NadD inh, Rpn11 inh)
